In PubChem BioAssay AID1347145 (National Center for Advancing Translational Sciences (NCATS), 2019):
Results filed as inconclusive are left out. A call without a number means that no potency is given here. Activity calls are given as the source filed them. Calls come from the whole dose curve; as a rule, active = well fitted inhibition curve with a large enough effect; inconclusive = small, poorly fitted or top-dose-only effect; inactive = no such curve, though single readings can be large or run the other way.

What follows are molecules tested against N-terminal Xaa-Pro-Lys N-methyltransferase 1 (Homo sapiens) (UniProt Q9BV86) (assay: qHTS Assay for Inhibitors of N-terminal methyltransferase 1 (NTMT1): MTaseGlo Assay Confirmatory Screen, Round 1). Conditions: Recombinant NTMT1, MTase-Glo SAH luminescence; series mostly up to 57.1 µM.
Text: Assay Submitter (PI): Rong Huang Ph.D, Purdue University, West Lafayette, IN 47907 The N-terminal methytransferase 1 is the first methyltransferase that methylates protein alpha-N-amines and plays an important role in regulating cell mitosis, chromatin interactions and DNA repair. It is observed to be over-expressed in various cancer patient tissues like malignant melanoma and colorectal cancer tissues. Knockdown of NTMT1 in cancer cells causes cell mitotic defects and enhances sensitivity to DNA damaging chemotherapeutics. […] These critical cellular processes in which NTMT1 is implicated, coupled with emerging links to cellular dysfunction, strengthen the inference that NTMT1 is a compelling novel anticancer target. Progress have been made in understanding the molecular properties of NTMT1 and the biological consequences of protein alpha-N-terminal methylation, but there are no specific small molecule probes available for NTMT1 to fully characterize its MTase activity. To address this unmet need, a panel of assay is created and established to enable quantitative high-throughput screening (qHTS) for novel, potent, and selective small molecule NTMT1 inhibitors. Two orthogonal qHTS that use different reagents (ThioGlo vs. MTaseGlo) are developed for primary robotic screening against the NCATS chemical library of more than 400,000 small molecules. Identified inhibitors are reacquired, validated, and further characterized. MTaseGlo Assay is a luminescence screen that measure the activity of methyltransferases based on the reaction product S-adenosyl homocysteine (SAH). The substrate SAM is converted to SAH upon enzyme activation. MTase-Glo reagent and detection solution convert SAH to ATP and measure the light from the luciferase reaction. […] Early Translation Branch (ETB) National Center for Advancing Translational Sciences (NCATS) National Institute of Health (NIH)
Materials: NTMT1 enzyme, substrate SPKRIA, control peptide RCC1-6 is provided by the Huang laboratory. MTaseGlo Assay: In brief, 3 µL of enzyme mixture (final concentrations of 125 nM and 100 µM for NTMT1 and SAM, respectively) into all wells of a 1,536-well solid-bottom white plate (Greiner Bio One, Monroe, NC). 23 nL of DMSO or Ac-RCC1-10 (final concentration range 234 nM to 143 microM) was transferred via Wako Pin-tool (Wako Automation, Richmond, VA) and incubated (RT) for ~15 minutes. Next, 1 µL of substrate (final concentration 1 µM) or buffer was dispensed, and the reaction proceeded for 30 minutes (RT, protected from light) followed by a 1 microL addition of [5X] MTase-Glo Reagent(R). Samples were incubated (RT, protected from light) for 30 minutes to allow for SAH to be converted to ADP, followed by a 5 microL addition of [1X] MTase-Glo Detection Solution(R) to allow for ADP to be converted to ATP, which was then detected with a luciferase reaction. Samples were centrifuged for 15 seconds at 1,000 RPM's, followed by a RT incubation for 30 minutes. Plates were then read using Luminescence optics on a ViewLux detector. Data were normalized to no-enzyme (0% activity) and no-inhibitor (DMSO; 100%) controls, and the resulting percent inhibition data were fitted to a 4-parameter Hill equation using Graphpad Prism.

N-terminal Xaa-Pro-Lys N-methyltransferase 1 (Homo sapiens), sequence (Q9BV86 whole entry, looked up): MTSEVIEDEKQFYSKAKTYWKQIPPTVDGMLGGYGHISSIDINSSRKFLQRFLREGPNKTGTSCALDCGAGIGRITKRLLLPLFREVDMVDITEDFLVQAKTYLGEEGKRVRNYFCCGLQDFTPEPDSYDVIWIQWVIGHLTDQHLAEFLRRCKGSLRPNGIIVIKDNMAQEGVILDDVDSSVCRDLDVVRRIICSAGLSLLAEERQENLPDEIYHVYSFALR

Row | Structure (SMILES) | Potency | activity change, negative = inhibition
1 | OCC1OC(n2cnc3c(NCc4ccco4)ncnc32)C(O)C1O (stereo not given) | inactive | –
2 | Nc1ncnc2c1nc(Br)n2C1CC(O)C(CO)O1 (stereo not given) | inactive | –
3 | Nc1nc(Cl)nc2c1ncn2[C@@H]1O[C@H](CO)[C@@H](O)[C@H]1O | inactive | –
4 | COc1cc2nc(N3CCN(C)CC3)nc(NC3CC3)c2cc1OC | inactive | –
5 | Nc1nc(=S)c2ncn([C@H]3O[C@@H](CO)[C@@H](O)[C@@H]3O)c2[nH]1 | inactive | –
6 | OC[C@@H]1O[C@@H](n2cnc3c(NCc4ccco4)ncnc32)[C@H](O)[C@H]1O | inactive | –
7 | Nc1ncnc2c1ncn2[C@@H]1O[C@H](COP(=O)(O)OP(=O)(O)CP(=O)(O)O)[C@@H](O)[C@H]1O | inactive | –
8 | C[C@@H](Cc1ccccc1)Nc1ncnc2c1ncn2[C@@H]1O[C@H](CO)[C@@H](O)[C@H]1O | inactive | –
9 | CCN(c1cc(C#CCN2CCOCC2)cc(C(=O)NCc2c(C)cc(C)[nH]c2=O)c1C)C1CCC(N(C)CCOC)CC1 (stereo not given) | inactive | –
10 | CCCc1cc(C)[nH]c(=O)c1CNC(=O)c1cc(-c2ccc(N3CCN(C(C)C)CC3)nc2)cc2c1cnn2C(C)C | inactive | –
11 | COC1C(O)C(CO)OC1n1cnc2c(NC3CCCCC3)ncnc21 (stereo not given) | inactive | –
12 | O=S(=O)(O)c1ccc(Nc2ncnc3c2ncn3[C@@H]2O[C@H](CO)[C@@H](O)[C@H]2O)cc1 | inactive | –
13 | Nc1ncnc2c1ncn2[C@@H]1O[C@@H](CO)[C@H](O)[C@H]1O | inactive | –
14 | CNc1nc2c(N)ncnc2n1[C@@H]1O[C@@H]2COP(=O)(O)O[C@H]2[C@H]1O | inactive | –
15 | Nc1ncnc2c1ncn2[C@@H]1O[C@H](CO)[C@@H](O)[C@@H]1O | inactive | –
16 | COc1cc2c(NC3CCN(C(C)C)CC3)nc(N3CCCN(C(C)C)CC3)nc2cc1OCCOCCN(C)C | inactive | –
17 | COc1cc2nc(N3CCN(C)CC3)nc(NC3CCN(Cc4ccccc4)CC3)c2cc1OC | inactive | –
18 | COc1cc2nc(N3CCN(C)CC3)nc(NC3CCN(C)CC3)c2cc1OC | inactive | –
19 | Nc1ncnc2c1ncn2C1CC(O)C(CO)O1 (stereo not given) | inactive | –
20 | CCCC(=O)Nc1ncnc2c1ncn2[C@@H]1O[C@@H]2COP(=O)(O)O[C@H]2[C@H]1OC(=O)CCC | inactive | –

Row | Structure (SMILES) | Potency | activity change, negative = inhibition
21 | Cc1ccccc1CNc1ncnc2c1ncn2[C@@H]1O[C@H](CO)[C@@H](O)[C@H]1O | inactive | –
22 | CNC(=O)[C@H]1O[C@H](n2cnc3c(NCc4cccc(I)c4)ncnc32)[C@@H](O)[C@@H]1O | inactive | –
23 | N#Cc1ccc(COC[C@H]2O[C@@H](n3c(NCc4ccc(Cl)c(Cl)c4)nc4c(N)ncnc43)[C@@H](O)[C@@H]2O)cc1 | inactive | –
24 | COc1cc2c(NC3CCN(C)CC3)nc(N3CCN(C)CC3)nc2cc1OCCCN(C)C | inactive | –
25 | Nc1ncnc2c1ncn2[C@H]1O[C@@H](CO)[C@@H](O)[C@H]1N | inactive | –
26 | COc1cc2nc(N3CCN(C)CC3)nc(N3CCN(C(C)=O)CC3)c2cc1OC | inactive | –
27 | COc1cc2c(NC3CCN(C)CC3)nc(N3CCCN(C)CC3)nc2cc1OCCN(C)C | inactive | –
28 | COc1cc2c(NC3CCN(C)CC3)nc(N3CCCN(C)CC3)nc2cc1OCC1CCNCC1 | inactive | –
29 | COc1cc2nc(N3CCCN(C)CC3)nc(NC3CC3)c2cc1OC | inactive | –
30 | Nc1nc2c([nH]c(=O)n2[C@@H]2O[C@H](CO)[C@@H](O)[C@H]2O)c(=O)[nH]1 | – | -0.0532% [at 6.33 µM] (inactive)
31 | Nc1ncnc2c1ncn2[C@H]1O[C@H](CO)[C@@H](O)[C@@H]1O | inactive | –
32 | COc1cc2c(NC3CCN(C)CC3)nc(N3CCCN(C)CC3)nc2cc1OCCOCCN1CCCC1 | inactive | –
33 | Nc1ncnc2c1ncn2[C@@H]1O[C@H](C(=O)NC2CC2)[C@@H](O)[C@H]1O | inactive | –
34 | COc1cc2nc(NC3CCN(C)CC3)nc(NC3CCN(C)CC3)c2cc1OC | inactive | –
35 | COc1cc2c(NC3CCN(C)CC3)nc(N3CCCCC3)nc2cc1OCCCN(C)C | inactive | –
36 | COc1cc2nc(N3CCCN(C)CC3)nc(NC3CCN(C)CC3)c2cc1OC | inactive | –
37 | CNc1ncnc2c1ncn2[C@@H]1O[C@H](CO)[C@@H](O)[C@H]1O | inactive | –
38 | C[S+](CCC(N)C(=O)O)CC1O[C@@H](n2cnc3c(N)ncnc32)C(O)C1O (stereo not given in full) | inactive | –
39 | Nc1nc(Cl)nc2c1ncn2[C@@H]1O[C@H](CO)C(O)[C@H]1O (stereo not given in full) | inactive | –
40 | OC[C@@H]1O[C@@H](n2cnc3c(N[C@H]4CCC[C@@H]4O)ncnc32)[C@H](O)[C@H]1O | inactive | –
